Only some compounds are listed: those with a hit (about 8% of all), similar ones and a draw of the others.
MCF10A rerep: induces DNA re-replication in MCF 10a normal breast cells; AID 624296; hit rate 2.9% among 350,000; MCF 10A DNA re-replication, Hoechst nuclear intensity, 48 h; Potency, µM (series often up to 46.1 µM), for inactives: at the top dose activity, positive = re-replication, most hits filed as activators; further: % of control where 0% means no effect; nearly all actives have a fitted effect of over 50% in size
HT1080 IDH1KD tx: toxicity to HT-1080 IDH1 knockdown cells (counter line). HT-1080 IDH1 knockdown viability, ATP luminescence, 48 h. Potency, µM (series often up to 46.1 µM), inactives show top-dose activity, negative = toxicity, actives largely listed as cytotoxic. hit rate 2% among 360,000. AID 686971;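 further: 0% = DMSO wells and -100% = cell-free medium wells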
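Cytotoxicity counter-line: IDH1KD HT-1080, 48 h, CellTiter-Glo. Curves classed by r2, magnitude and activity.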
KB-V1 MDR tox: KB-V1 MDR subline cytotoxicity | hit rate 3.4% among 400,000 | KB-V1 MDR cells viability, CellTiter-Glo, 72 h | AID 1347076 | Potency, µM (highest dose often 46.1 µM), hits mostly cytotoxic; further: on the % scale 0 is the no-effect control and ±100 the full control effect; nearly all actives have a fitted effect of over 60% in size
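Drug-selected KB-V1 cells, grown in DMEM lacking phenol red with 10% FBS, receive compound titrations; after three days at 37 degrees C, surviving cell ATP is quantified by CellTiter-Glo luminescence and responses normalized and curve-fitted.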
KB-3-1 tox: KB-3-1 parental cell cytotoxicity. hit rate 1.4% among 400,000. Potency, µM (series often up to 46.1 µM), actives largely listed as cytotoxic. KB-3-1 viability, CellTiter-Glo ATP luminescence, 72 h; further: on the % scale 0 is the no-effect control and ±100 the full control effect; nearly all actives have a fitted effect of over 60% in size
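Viability of parental KB-3-1 cells, measured by CellTiter-Glo luminescence, followed a 72 h incubation at 37 °C with pinned compounds in phenol-red-free DMEM containing 10% FBS.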
SW480 rerep: inducers of DNA re-replication in SW480 colon cancer cells | SW480 DNA re-replication, Hoechst DNA content imaging, 48 h | Potency, µM (top dose mostly 46.1 µM), for inactives: at the top dose re-replication activation, most hits filed as activators | hit rate 1.8% among 340,000 | AID 624297; further: % of control where 0% means no effect; nearly all actives have a fitted effect of over 55% in size
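DNA re-replication was detected as more nuclei of elevated Hoechst intensity after 48 hr exposure to compound (23 nL pinned per well of 250 cells).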
HT1080NT lethal: kills 2HG-producing HT-1080-NT fibrosarcoma cells | HT-1080-NT fibrosarcoma viability, CellTiter-Glo ATP luminescence, 48 h | Potency, µM (doses to about 46.1 µM), for the others: top-dose activity, negative = less viability, actives largely listed as cytotoxic | hit rate 1.6% among 360,000 | AID 686970;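 further: NT is the 2HG producing partner of a matched IDH1 knockdown line; 0% = DMSO-treated cells and -100% = media-only wells without cells; nearly all actives have a fitted effect of over 55% in size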
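Viability of the 2HG-overproducing fibrosarcoma line after 48 hours of compound exposure at 37 degrees C was determined by luminescence with CellTiter-Glo, and concentration-effect curves were then fitted and categorized.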
* hit, by the source's call; i = inactive; ? = inconclusive; . = no result shown; ! = a repeat was not active; [ ] = another dose, or the depositor's remark. The call rests on the fitted dose curve; in most records, active means well fitted curve in the direction sought with a large enough effect; inconclusive means small, poorly fitted or top-dose-only effect, or another doubt; inactive means no such curve, though single readings can be large; an effect the other way counts as inactive or inconclusive. Potency means the concentration at half of the fitted maximal effect.

SMILES	MCF10A rerep	HT1080 IDH1KD tx	KB-V1 MDR tox	KB-3-1 tox	SW480 rerep	HT1080NT lethal
O=C(Nc1cccc(C(F)(F)F)c1)c1cccnc1N1CCOCC1	0.9%	8.5%	i	i	0.731µM*	0.2%
CCC(Oc1ccccc1)C(=O)N(Cc1ccccc1)c1ccccn1 (stereo not given)	-10.5%	-5.9%	16.4µM*	?	-11.7%	-0.3%
CN(Cc1ccccc1)C(=O)CCSc1nc(-c2ccc3c(c2)OCO3)cc(C(F)(F)F)n1	0.5%	?	2.59µM*	i	7.0%	-10.4%
Cc1ccc(S(=O)(=O)NCC(c2ccco2)S(=O)(=O)c2ccccc2)cc1 (stereo not given)	?	-0.7%	i	i	5.7%	5.3%
Clc1ccc2nc(-c3ccncc3)cc(-c3ccccc3)c2c1	-7.5%	11.3%	i	i	-10.9%	3.3%
O=C(CSc1nc2c([nH]c3ccccc32)c(=O)n1-c1cccc(Cl)c1)c1ccccc1	.	.	?	i	.	.
CCCCC(=O)NC(c1ccc(OC)cc1)c1ccc2cccnc2c1O (stereo not given)	.	?	i	?	.	?
CCn1c2ccccc2c2cc(/C=C3\C=Cc4ccccc43)ccc21	.	.	i	i	.	.
O=C(Cn1ncc2c(=O)oc3ccccc3c21)NCc1ccc(Cl)cc1	.	.	i	i	.	.
Cc1ccc(C)c(NC(=O)CCC(=O)N/N=C/c2cc([N+](=O)[O-])ccc2O)c1	?	?	?	?	?	-16.3%
CCc1ccc(NC(=O)c2cnn(-c3c(C)cccc3C)c2C2CCNCC2)cc1	.	.	i	i	.	.
COc1cccc(F)c1C(C[N+](=O)[O-])c1c(N)n(C)c(=O)n(C)c1=O (stereo not given)	7.31µM*	5.8µM*	?	?	4.11µM*	10.3µM*
COC(=O)/C(=C\c1ccc(O)cc1)c1nc2ccccc2[nH]1	16.4µM*	0.0%	i	i	2.59µM*	8.5%
COc1ccc2c(c1)CCc1c(C(=O)NCc3cccnc3)noc1-2	3.2%	-1.5%	8.2µM*	?	-3.9%	13.4%
CC(C)(C)C(=O)Nc1ccc2c(c1)C(=O)C(=O)c1ccccc1-2	.	0.794µM*	.	.	.	0.794µM*
CC(C)CCOc1ccc(Cn2c(=O)oc3ccccc32)cc1	.	.	?	i	.	.
COC(=O)CC[C@H](N)C(=O)O	-1.5%	.	.	.	2.2%	.
O=S(=O)(NCC(c1ccco1)N1CCN(c2ccc(F)cc2)CC1)c1ccc(F)cc1 (stereo not given)	5.0%	-3.7%	14.6µM*	i	3.9%	-1.7%
COc1cc(-c2noc(C)c2C#CC2(N)CCCCC2)cc(OC)c1OC	?	-22.5%	20.6µM*!	?	-3.9%	-23.5%
CC(=O)Cn1ncc(Br)c(Br)c1=O	2.06µM*	7.31µM*	?	?	3.66µM*	10.3µM*
CCOc1ccccc1CNC(=O)c1ccc2c(c1)nc1n2CCCCC1	.	.	i	i	.	.
CC(=O)c1ccc(N2CCN(C(=O)c3ccccc3SCC(=O)NCc3ccco3)CC2)c(F)c1	1.0%	-7.2%	20.6µM*	i	-8.3%	-8.2%
Cc1ccccc1-n1nc2c(c1NC(=O)C1CCCC1)CS(=O)(=O)C2	18.4µM*	6.7%	i	i	-0.5%	10.7%
Cc1ccc(CN2C3=NCCCN3c3ccccc32)cc1	-10.9%	-29.5%	i	?	?	-10.0%
Cc1ccccc1-c1nnc2c3ccccc3c(C)nn12	0.5%	6.1%	7.31µM*	?	-6.5%	9.0%
SMILES	MCF10A rerep	HT1080 IDH1KD tx	KB-V1 MDR tox	KB-3-1 tox	SW480 rerep	HT1080NT lethal
O=c1cc(N2CCN(Cc3ccccc3)CC2)[nH]c(=O)n1Cc1ccc(F)cc1	-3.1%	-23.0%	i	i	0.9%	4.7%[9.24 µM]
COc1ccc(C(=O)NCC(c2cccs2)N2CCOCC2)cc1OC (stereo not given)	?	11.2%	i	i	?	14.0%
COCCNc1ccc2cc(S(=O)(=O)N3CCCCC3)ccc2n1	.	.	i	i	.	.
COc1ccc(NS(=O)(=O)c2cc(C)ccc2C)cc1	?	?	i	7.31µM*	?	-25.4%
O=C(CCn1c(=S)[nH]c2ccccc2c1=O)N1CCCCC1	1.6%	-1.3%	i	?	?	-1.0%
Cc1ccc(C)n1-c1cccc(NC(=O)c2ccccc2)c1	?	-26.4%	23.1µM*	i	?	-14.3%
Cc1c(NC(=O)Cc2ccc(Cl)cc2)cccc1-c1nc2cccnc2s1	.	.	i	i	.	.
CCOC(=O)c1sc2nc(CC(C)C)c3c(c2c1N)CCC3	?	-0.8%	i	i	8.1%	-2.1%
COc1ccc(N2CCN(C(=O)c3ccc(S(=O)(=O)N4CCOCC4)cc3)CC2)cc1	3.9%	-4.2%	16.4µM*	i	-1.5%	5.2%
CCNC(=O)C1CCCN(c2nn3cc(-c4ccc(C)cc4)nc3s2)C1 (stereo not given)	.	.	i	i	.	.
COc1ccc(CCNC(=S)NCc2ccc(Cl)c(Cl)c2)cc1OC	12.6µM*	?	i	i	1.4%	?
Cc1ccc(Cl)cc1NS(=O)(=O)c1cc2c(cc1Cl)CCC(=O)N2	.	.	i	i	.	.
COc1ccc(OC)c(/C=C/C(=O)Nc2cccc(S(=O)(=O)N3CCCC3)c2)c1	23.1µM*	-5.7%	i	i	14.3%	-0.5%
C=CCc1cccc(CNc2nc3ccccc3n2C(C)C)c1O	?	11.2µM*	?	i	-8.7%	?
CCOC(=O)C(=O)/C(C#N)=C/Nc1ccccc1	0.8%	18.5%	?	i	-1.8%	9.4%
Cc1ccc(CN=C(N)Nc2nc(C)cc(C)n2)cc1	?	7.31µM*	i	2.59µM*	14.6µM*	7.31µM*
Cc1ccc(-c2cc(C(=O)N/N=C/c3cccnc3)n[nH]2)o1	-5.8%	26.3%	i	i	-187.4%	14.4%
CC1Cc2ccccc2N1S(=O)(=O)c1cnc(Cl)c(Cl)c1 (stereo not given)	14.6µM*	2.3%	i	i	-5.5%	-2.5%
